Laboratory results published in the supplement of paper PMC6279402.
Structures can show the parent of a compound that is named as a salt. ± gives the standard deviation of the averaged measurements.

Tested on: A549
Test: relative viability (normalised to negative control = 1, bortezomib = 0) (fraction); higher = less cytotoxic
Conditions: inflammatory serum-free RHB-A with cytokines + LPS, 5 d + 24 h CellTiter-Blue
[1] = compound 30 nM, GSK126 pretreatment: 5 uM GSK126
[2] = compound 30 nM, GSK126 pretreatment: none (vehicle)
[3] = compound 300 nM, GSK126 pretreatment: 5 uM GSK126
[4] = compound 300 nM, GSK126 pretreatment: none (vehicle)

| Compound | relative viability [1] | relative viability [2] | relative viability [3] | relative viability [4] |
| --- | --- | --- | --- | --- |
| COc1ccc(-c2cc3c(C)nc(N)nc3n(C3CCC(OCCO)CC3)c2=O)cn1 (centres undefined) | 0.617 ± 0.071 | 0.634 ± 0.063 | 0.0912 ± 0.017 | 0.087 ± 0.014 |
| CC[C@]1(O)C[C@@H]2CN(CCc3c([nH]c4ccccc34)[C@@](C(=O)OC)(c3cc4c(cc3OC)N(C)[C@H]3[C@@](O)(C(=O)OC)[C@H](OC(C)=O)[C@]5(CC)C=CCN6CC[C@]43[C@@H]65)C2)C1 [Vinblastine sulfate salt; Vinblastine sulfate] | 0.447 ± 0.011 | 0.286 ± 0.039 | 0.277 ± 0.024 | 0.255 ± 0.022 |
| OCCn1cc(-c2ccc3c(c2)CC/C3=N\O)c(-c2ccncc2)n1 | 0.948 ± 0.11 | 0.989 ± 0.093 | 1.03 ± 0.21 | 1.14 ± 0.16 |
| COc1cccc2c1C(=O)c1c(O)c3c(c(O)c1C2=O)C[C@@](O)(C(C)=O)C[C@@H]3O[C@H]1C[C@H](N)[C@H](O)[C@H](C)O1 [Daunorubicin hydrochloride; Daunorubicin HCl] | 0.839 ± 0.095 | 0.765 ± 0.056 | 0.133 ± 0.019 | 0.143 ± 0.021 |
| O=C1NC(=O)/C(=C/c2ccc(-c3ccc(F)cc3O)o2)S1 | 0.977 ± 0.15 | 0.857 ± 0.062 | 0.744 ± 0.082 | 0.839 ± 0.1 |
| Cc1cnc(Nc2ccc(N3CCN(C)CC3)cc2)nc1Nc1cccc(S(=O)(=O)NC(C)(C)C)c1 | 1.22 ± 0.15 | 1.2 ± 0.08 | 1.2 ± 0.023 | 1.27 ± 0.053 |
| CNC(=O)c1cc(COc2nnc(Nc3ccc(Cl)cc3)c3ccoc23)ccn1 [Telatinib (BAY 57-9352)] | 0.896 ± 0.11 | 0.887 ± 0.073 | 0.967 ± 0.13 | 0.91 ± 0.13 |
| NC(N)=NC(N)=NCCc1ccccc1 [Phenformin hydrochloride] | 0.897 ± 0.13 | 0.864 ± 0.068 | 0.955 ± 0.058 | 0.966 ± 0.13 |
| CC[C@@H]1C(=O)N(C)c2cnc(Nc3ccc(C(=O)NC4CCN(C)CC4)cc3OC)nc2N1C1CCCC1 | 0.451 ± 0.03 | 0.362 ± 0.021 | 0.212 ± 0.04 | 0.215 ± 0.02 |
| O=c1[nH]cc(F)c(=O)[nH]1 [5-Fluorouracil; Fluorouracil] | 0.96 ± 0.07 | 0.911 ± 0.063 | 0.865 ± 0.13 | 0.924 ± 0.026 |
| O=C1c2c(O)ccc(O)c2C(=O)c2c(NCCNCCO)ccc(NCCNCCO)c21 [Mitoxantrone; Mitoxantrone dihydrochloride] | 0.483 ± 0.02 | 0.376 ± 0.022 | 0.148 ± 0.013 | 0.137 ± 0.008 |
| CS(=O)(=O)N1CCN(Cc2cc3nc(-c4cccc5[nH]ncc45)nc(N4CCOCC4)c3s2)CC1 | 0.716 ± 0.093 | 0.719 ± 0.062 | 0.339 ± 0.066 | 0.411 ± 0.017 |
| O=C(CCBr)N1CCN(C(=O)CCBr)CC1 [Pipobroman] | 0.735 ± 0.045 | 0.705 ± 0.026 | 0.725 ± 0.096 | 0.822 ± 0.12 |
| FC(F)c1nc2ccccc2n1-c1nc(N2CCOCC2)nc(N2CCOCC2)n1 | 0.684 ± 0.12 | 0.738 ± 0.044 | 0.321 ± 0.1 | 0.395 ± 0.033 |
| Nc1nc(N)c2nc(-c3cccc(O)c3)c(-c3cccc(O)c3)nc2n1 | 0.719 ± 0.028 | 0.683 ± 0.014 | 0.664 ± 0.14 | 0.776 ± 0.075 |
| C[C@@H](CN1CC(=O)NC(=O)C1)N1CC(=O)NC(=O)C1 [Dexrazoxone; Dexrazoxane] | 0.828 ± 0.054 | 0.832 ± 0.093 | 0.859 ± 0.048 | 0.908 ± 0.13 |
| CC(C)(C#N)c1cc(Cn2cncn2)cc(C(C)(C)C#N)c1 [Anastrozole; Arimidex] | 0.743 ± 0.051 | 0.792 ± 0.039 | 0.804 ± 0.086 | 0.896 ± 0.04 |
| Cn1cc(-c2ccc3nnc(Sc4ccc5ncccc5c4)n3n2)cn1 | 0.807 ± 0.056 | 0.846 ± 0.079 | 0.859 ± 0.033 | 0.903 ± 0.02 |
| COc1ccc(-c2ccc3c(N4CCOCC4)nc(N4C[C@@H](C)O[C@@H](C)C4)nc3n2)cc1CO | 0.708 ± 0.013 | 0.745 ± 0.027 | 0.428 ± 0.052 | 0.515 ± 0.086 |
| COc1cc2ncnc(Nc3cccc(Br)c3)c2cc1OC | 0.996 ± 0.044 | 0.976 ± 0.048 | 0.537 ± 0.17 | 0.701 ± 0.086 |
| O=C(NOCC1CC1)c1ccc(F)c(F)c1Nc1ccc(I)cc1Cl | 0.441 ± 0.038 | 0.55 ± 0.088 | 0.256 ± 0.014 | 0.312 ± 0.033 |
| c1ccc2c(-c3cnn4cc(-c5ccc(N6CCNCC6)cc5)cnc34)ccnc2c1 | 1.01 ± 0.16 | 0.961 ± 0.15 | 1.1 ± 0.067 | 1.13 ± 0.093 |
| C[C@]12CC[C@@H]3c4ccc(O)cc4C[C@@H](CCCCCCCCC[S+]([O-])CCCC(F)(F)C(F)(F)F)[C@H]3[C@@H]1CC[C@@H]2O (some centres undefined) [Fulvestrant] | 0.901 ± 0.098 | 0.836 ± 0.039 | 0.85 ± 0.065 | 0.855 ± 0.024 |
| CCOc1cc2ncc(C#N)c(Nc3ccc(OCc4ccccn4)c(Cl)c3)c2cc1NC(=O)/C=C/CN(C)C [Neratinib] | 0.713 ± 0.16 | 0.675 ± 0.14 | 0.196 ± 0.014 | 0.183 ± 0.014 |
| c1cncc(CN2CCC(n3ncc4c(N5CCOCC5)nc(-c5ccc6[nH]ccc6c5)nc43)CC2)c1 | 0.861 ± 0.099 | 0.896 ± 0.11 | 0.73 ± 0.14 | 0.761 ± 0.073 |
| O=c1[nH]c(=O)n([C@H]2C[C@H](O)[C@@H](CO)O2)cc1F [Floxuridine] | 0.895 ± 0.018 | 0.886 ± 0.058 | 0.903 ± 0.037 | 0.908 ± 0.05 |
